Inconclusive results are not listed. Where a call stands in place of a potency, no number is given. Active and inactive are the calls of the source. The call rests on the fitted dose curve; in most records, active means well fitted inhibition curve with a large enough effect; inconclusive means small, poorly fitted or top-dose-only effect; inactive means no such curve, though single readings can be large or run the other way.
Experiment: Primary qHTS for inhibitors of nuclear receptor binding SET domain protein 2 (NSD2) in an RCH-ACV wild type WT cells (2C) (AID 1645877); further: nearly all actives have a fitted effect of over 70% in size
Conditions: RCH-ACV (leukaemia line) NSD2 WT (2C) viability, CellTiter-Glo, 72 h; series mostly up to 44.9 µM
Potency means the concentration at half of the fitted maximal effect.

SMILES	Potency
O=C(Nc1ccc(S(=O)(=O)Nc2nccs2)cc1)C(c1ccccc1)c1ccccc1	inactive
COc1ccc(C2=N[C@@H](c3ccc(Cl)cc3)[C@@H](c3ccc(Cl)cc3)N2C(=O)N2CCNC(=O)C2)c(OC(C)C)c1	1.63 µM (active)
O=C(OCC1=CC(O)C2C=CO[C@@H](O[C@@H]3O[C@H](CO)[C@@H](O)[C@H](O)[C@H]3O)C12)c1ccccc1 (stereo partly drawn)	inactive
O=C1NC(Cc2c[nH]c3ccccc23)C(=O)NC1Cc1cnc[nH]1 (stereo not drawn)	inactive
CC(C)(F)C[C@@H](N[C@@H](c1ccc(-c2ccc(S(C)(=O)=O)cc2)cc1)C(F)(F)F)C(=O)NC1(C#N)CC1	inactive
CC1COC2(OC3CC4C5CC(O[C@@H]6O[C@H](C)[C@@H](O[C@@H]7O[C@@H](C)[C@H](O)[C@@H](O)[C@H]7O)[C@H](O)[C@H]6O)C6CC(O)CCC6(C)C5CCC4(C)C3C2C)C(O)C1 (stereo partly drawn)	inactive
C=C(C(=O)O)C1CCC2(C)CCC(O)C(=C)C2C1 (stereo not drawn)	inactive
CN(C)CC1CCOC1(c1ccccc1)c1ccccc1 (stereo not drawn)	inactive

— PubChem BioAssay (NCATS)
